Experimental findings from PubChem BioAssay (EPA / NIEHS) are described below.

As a reminder, the AC50 is the concentration giving half of the maximal activity seen.

Read-out in test [1]: Monokine induced gamma interferon (MIG), CXCL9 (gene 4283)
Put plainly: BSK_SAg_MIG: BioMAP Diversity Plus: SAg Assay for Monokine induced gamma interferon (MIG) Biomarker Activity (AID 2283092). The conditions noted are these: primary human HUVEC with PBMC; actives raise or lower the signal. An outline of the steps: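 Endothelial cells and PBMC were co-cultured, exposed to test chemicals, and sampled 24 h later. MIG was measured by ELISA, and responses were fitted in both directions relative to DMSO.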

Test [2] can be described thus: BSK_SAg_PBMCCytotoxicity: PBMC Cytotoxicity Assessment in the BioMAP Diversity Plus: SAg Assay (AID 2283093).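 Further: PBMC viability measured as Alamar Blue reduction fluorescence at 546/580 nm; fitted both ways against DMSO so a hit may be loss or gain of signal.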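 On AC50: PBMC superantigen activated with SEB plus TSST-1 one hour after compound addition.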 To be noted: primary human HUVEC with PBMC. The essentials: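 Compound added to 75,000 PBMC/well for 1 h; SEB and TSST-1 then added at 20 ng/mL final each; 90 h incubation; Alamar Blue 6 h; read 546/580 nm ex/em. Activity fitted bidirectionally relative to DMSO baseline.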

Read-out in test [3]: Interleukin-8 (IL8), CXCL8 (gene 3576)
The test is described as follows: BSK_SAg_IL8: BioMAP Diversity Plus: SAg Assay for Interleukin-8 (IL8) Biomarker Activity (AID 2283094). To be noted: primary human HUVEC with PBMC; actives raise or lower the signal. An outline of the steps:
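ELISA read-out of IL-8 in a primary human vascular co-culture (umbilical vein endothelium plus PBMC), taken 24 h after compound addition. Values derive from bidirectional fits against DMSO negative controls.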

Test [4] is described as follows: BSK_SAg_SRB: Viability Assessment in the BioMAP Diversity Plus: SAg Assay (AID 2283096).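 Further: cells read one day after compound addition; hits may be either gain or loss of signal compared with DMSO.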 The conditions noted are these: primary human HUVEC with PBMC. An outline of the steps:
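Total protein by sulforhodamine B staining, 24 h after dosing, in HUVEC–PBMC co-culture; DMSO-referenced bidirectional fitting.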

A short description of test [5]: BSK_SAg_Proliferation: Cell Proliferation Assessment in the BioMAP Diversity Plus: SAg Assay (AID 2283095).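 Further: relative cell number as total protein by SRB absorbance in sub-confluent culture.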 The conditions noted are these: primary human HUVEC with PBMC. An outline of the steps:
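Cells (endothelium plus PBMC, human primary) were dosed with chemical, cultured 96 h, fixed in 10% TCA and stained with 0.1% SRB. Absorbance at 560 nm gave relative protein, fitted bidirectionally relative to DMSO.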

For test [6], the target named is human CYP19A1, CYP19A1 (gene 1588) (UniProt P11511). Put plainly: NVS_ADME_hCYP19A1: NovaScreen (NVS) CYP450-related Enzyme Activity (ADME) Assay for human CYP19A1 (AID 2283098; active means hit-call score of the fitted dose curve at least 0.9, where 1 is the maximum). An outline of the steps: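 Biochem, cell-free; recombinant enzyme + specific substrate; fluorescence intensity at 0.5 h post-dose; 10 uM duplicate primary, conc. series for actives; acetonitrile = negative control/baseline; positive and negative controls on every plate.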
Sequence of human CYP19A1, CYP19A1 (gene 1588) (P11511 whole entry, looked up): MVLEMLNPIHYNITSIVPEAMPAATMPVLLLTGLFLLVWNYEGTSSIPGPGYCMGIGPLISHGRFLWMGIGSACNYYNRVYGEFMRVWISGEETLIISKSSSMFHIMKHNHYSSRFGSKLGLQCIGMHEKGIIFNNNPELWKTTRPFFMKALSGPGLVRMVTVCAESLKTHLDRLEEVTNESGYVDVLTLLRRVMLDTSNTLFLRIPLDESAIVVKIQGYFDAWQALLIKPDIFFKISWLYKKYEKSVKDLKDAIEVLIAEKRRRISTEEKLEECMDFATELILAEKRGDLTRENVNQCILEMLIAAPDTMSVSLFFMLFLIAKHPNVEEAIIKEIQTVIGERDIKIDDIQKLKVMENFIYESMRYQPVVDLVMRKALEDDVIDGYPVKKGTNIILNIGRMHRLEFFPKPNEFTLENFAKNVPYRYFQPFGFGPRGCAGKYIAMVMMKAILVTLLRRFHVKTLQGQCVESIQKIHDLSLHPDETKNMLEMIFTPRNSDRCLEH

The target of test [7] is human CYP1A1, CYP1A1 (gene 1543) (UniProt P04798). Put plainly: NVS_ADME_hCYP1A1: NovaScreen (NVS) CYP450-related Enzyme Activity (ADME) Assay for human CYP1A1 (AID 2283100; active means hit-call score of the fitted dose curve at least 0.9, where 1 is the maximum). An outline of the steps:
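Recombinant CYP1A1 with a fluorogenic substrate, cell-free, read 1 h after dosing; acetonitrile as negative control. Single-concentration screen at 10 uM in duplicate, then concentration-response up to 20 uM for chemicals meeting ~30% inhibition threshold.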

Test [8] has as its target human CYP2A6, CYP2A6 (gene 1548) (UniProt P11509). The test is described as follows: NVS_ADME_hCYP2A6: NovaScreen (NVS) CYP450-related Enzyme Activity (ADME) Assay for human CYP2A6 (AID 2283099; active means hit-call score of the fitted dose curve at least 0.9, where 1 is the maximum). The essentials:
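Recombinant human CYP2A6 expressed in insect cells, cell-free; fluorogenic substrate turnover read by fluorescence intensity 0.5 h after dosing. Primary screen 10 uM in duplicate, then concentration-response up to 20 uM; acetonitrile as negative control.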

Test [9] concerns the target human CYP2B6, CYP2B6 (gene 1555) (UniProt P20813). Put plainly: NVS_ADME_hCYP2B6: NovaScreen (NVS) CYP450-related Enzyme Activity (ADME) Assay for human CYP2B6 (AID 2283101; active means hit-call score of the fitted dose curve at least 0.9, where 1 is the maximum). The essentials:
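Cell-free recombinant enzyme assay with a fluorogenic substrate; fluorescence intensity read 1 hour after dosing. Loss of signal relative to acetonitrile negative control indicates inhibition. Primary screen run in duplicate at 10 uM, actives then tested in concentration series.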

The target in test [10] is human CYP1A2, CYP1A2 (gene 1544) (UniProt P05177). Put plainly: NVS_ADME_hCYP1A2: NovaScreen (NVS) CYP450-related Enzyme Activity (ADME) Assay for human CYP1A2 (AID 2283102; active means hit-call score of the fitted dose curve at least 0.9, where 1 is the maximum;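 on AC50: potency for inhibition since loss of fluorescence marks reduced CYP1A2 activity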). An outline of the steps: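 Recombinant human CYP1A2 from insect cells, cell-free, fluorogenic substrate; read 0.5 h after dosing with loss of fluorescence signal indicating inhibition. Primary screen in duplicate at 10 uM, acetonitrile as negative control.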
Sequence of human CYP1A2, CYP1A2 (gene 1544) (P05177 whole entry, looked up): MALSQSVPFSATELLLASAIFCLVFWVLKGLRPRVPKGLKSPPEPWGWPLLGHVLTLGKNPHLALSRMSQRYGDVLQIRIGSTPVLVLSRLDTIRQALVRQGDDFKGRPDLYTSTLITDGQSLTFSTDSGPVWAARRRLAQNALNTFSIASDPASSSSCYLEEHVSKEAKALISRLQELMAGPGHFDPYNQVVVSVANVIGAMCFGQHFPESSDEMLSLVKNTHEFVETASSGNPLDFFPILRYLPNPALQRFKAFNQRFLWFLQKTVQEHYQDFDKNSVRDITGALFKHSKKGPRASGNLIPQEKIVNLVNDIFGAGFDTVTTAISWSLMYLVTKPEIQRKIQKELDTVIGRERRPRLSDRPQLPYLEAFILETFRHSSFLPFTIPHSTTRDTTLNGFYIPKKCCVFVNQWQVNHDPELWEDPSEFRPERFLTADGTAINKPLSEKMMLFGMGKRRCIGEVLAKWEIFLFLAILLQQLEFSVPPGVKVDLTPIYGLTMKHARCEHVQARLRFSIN

Structures are written as SMILES. Records with an inconclusive call do not appear. The source made the active and inactive calls. How the source made its calls, unless noted: active means hit-call score of the fitted dose curve at least 0.9, where 1 is the maximum; inactive means score below 0.9.

Sequence of human CYP2A6, CYP2A6 (gene 1548) (P11509 whole entry, looked up): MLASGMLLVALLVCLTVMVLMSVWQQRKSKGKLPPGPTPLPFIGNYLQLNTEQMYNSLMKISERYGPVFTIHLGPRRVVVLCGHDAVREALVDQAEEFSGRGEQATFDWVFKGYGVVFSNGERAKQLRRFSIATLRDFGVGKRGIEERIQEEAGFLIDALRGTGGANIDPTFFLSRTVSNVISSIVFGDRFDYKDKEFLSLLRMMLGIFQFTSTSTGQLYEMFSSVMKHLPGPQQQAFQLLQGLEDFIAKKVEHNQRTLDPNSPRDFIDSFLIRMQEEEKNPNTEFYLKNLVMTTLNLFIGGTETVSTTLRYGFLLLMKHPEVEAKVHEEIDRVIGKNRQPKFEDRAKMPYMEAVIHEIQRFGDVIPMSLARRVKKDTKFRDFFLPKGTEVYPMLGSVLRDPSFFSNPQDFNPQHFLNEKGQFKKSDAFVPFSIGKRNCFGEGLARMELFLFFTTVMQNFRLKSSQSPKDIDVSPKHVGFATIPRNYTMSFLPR
Sequence of human CYP1A1, CYP1A1 (gene 1543) (P04798 whole entry, looked up): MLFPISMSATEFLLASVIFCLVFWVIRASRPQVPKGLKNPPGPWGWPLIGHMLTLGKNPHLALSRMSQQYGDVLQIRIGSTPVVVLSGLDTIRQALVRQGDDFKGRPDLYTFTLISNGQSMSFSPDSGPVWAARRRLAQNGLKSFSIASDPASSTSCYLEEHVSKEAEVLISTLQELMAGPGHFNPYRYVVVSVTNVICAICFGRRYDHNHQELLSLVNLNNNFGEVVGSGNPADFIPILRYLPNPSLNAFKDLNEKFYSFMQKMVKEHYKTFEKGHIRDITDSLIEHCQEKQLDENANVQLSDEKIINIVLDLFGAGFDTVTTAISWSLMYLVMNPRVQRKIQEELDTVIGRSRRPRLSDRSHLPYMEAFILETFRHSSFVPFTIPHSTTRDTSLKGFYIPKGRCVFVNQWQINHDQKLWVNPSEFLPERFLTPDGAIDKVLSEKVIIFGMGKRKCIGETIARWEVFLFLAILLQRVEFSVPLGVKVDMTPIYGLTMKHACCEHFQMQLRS
Sequence of human CYP2B6, CYP2B6 (gene 1555) (P20813 whole entry, looked up): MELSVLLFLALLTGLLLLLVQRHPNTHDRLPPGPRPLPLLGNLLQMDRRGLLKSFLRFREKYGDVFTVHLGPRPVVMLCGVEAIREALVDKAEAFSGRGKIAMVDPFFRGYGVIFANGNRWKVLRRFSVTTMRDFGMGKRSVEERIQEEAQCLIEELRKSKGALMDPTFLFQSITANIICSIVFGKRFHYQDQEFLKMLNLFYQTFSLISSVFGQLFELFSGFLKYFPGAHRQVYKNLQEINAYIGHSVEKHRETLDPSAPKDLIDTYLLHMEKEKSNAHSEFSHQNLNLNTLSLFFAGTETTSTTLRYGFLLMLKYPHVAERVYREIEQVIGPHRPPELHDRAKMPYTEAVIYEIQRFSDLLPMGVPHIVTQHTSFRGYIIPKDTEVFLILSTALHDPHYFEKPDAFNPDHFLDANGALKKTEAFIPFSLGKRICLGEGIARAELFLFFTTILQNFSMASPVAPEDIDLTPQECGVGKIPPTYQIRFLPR

For the compound `CCCCCCCCCCCCc1ccccc1S(=O)(=O)O`, the result in test [1], in test [2], in test [3] and in [4] was inactive.
Consider `CC#C[C@]1(O)CC[C@H]2[C@@H]3CCC4=CC(=O)CCC4=C3[C@@H](c3ccc(N(C)C)cc3)C[C@@]21C`, for which the half-maximal activity concentration (AC50) in test [1] was 35.5 µM (active); in [5], 36.2 µM (active); in test [4], 31.7 µM (active). For the same compound, the result in [2] and in [3] was inactive.
As for `Cc1cc(CCN2CCN(c3nsc4ccccc34)CC2)cc2c1NC(=O)CC2(C)C`, the AC50 was 17.3 µM (active) in test [1]; 13 µM (active) in test [2]; 20 µM (active) in test [3]; 8.05 µM (active) in test [5]; 33.9 µM (active) in test [4]. Besides, the compound was classed as inactive in [6] and in test [7].
For `CC1=C(/C=C/C(C)=C/C=C/C(C)=C/C(=O)O)C(C)(C)CCC1`, the AC50 in [1] is 36.5 µM (active); in [5], 27.5 µM (active); in test [7], 1.43 µM (active). For the same compound, the result in test [2], in test [4], in test [8], in [9] and in [10] was inactive.
`COC(=O)CCCCC(=O)OC`: the outcome in test [1], in test [2], in test [5] and in test [4] was inactive.
Take `CCCCCCCC(=O)O`: the outcome in [1], in test [2] and in test [4] was inactive.
Turning to `Nc1cccc2c(N)cccc12`, the outcome in [1], in test [4] and in test [7] was inactive. The AC50 is 13.7 µM (active) in test [2], 17.5 µM (active) in [5], 7.14 µM (active) in test [9] and 3.06 µM (active) in test [10].
On to `CN(C)C=O`, for which the result in test [1], in test [2], in test [5] and in test [4] was inactive.
Turning to `CCCCCCCCCCCCN1CCCC1=O`, the concentration at half-maximal activity (AC50) in [1] is 36.8 µM (active); in [2], 33 µM (active); in test [5] it was 36.3 µM (active); in test [4], 30.9 µM (active).
On to `O=c1c(-c2ccc(O)cc2)coc2cc(O)ccc12`, for which the outcome in test [1], in test [2] and in [4] was inactive. In [5], the concentration at half-maximal activity (AC50) is 20 µM (active).
In the case of `c1ccc2cc3c(ccc4ccccc43)cc2c1`, the outcome in test [1], in [2], in test [5], in test [4], in test [6] and in [7] was inactive.
With `CCc1ccc(CCOc2ccc(CC3SC(=O)NC3=O)cc2)nc1` (stereo unspecified), the outcome in [1], in test [2] and in [4] was inactive. In test [5], the concentration at half-maximal activity (AC50) was 7.06 µM (active).
Regarding `C#C[C@]1(O)CC[C@H]2[C@@H]3CCC4=CC(=O)CC[C@@H]4[C@H]3CC[C@@]21C`, the result in test [1] and in [2] was inactive. Besides, in [4], the AC50 is 7.46 µM (active).
Consider `CC(C)(C)c1cc(C(C)(C)C)c(O)c(C(C)(C)C)c1`, for which the result in [1], in test [2] and in [4] was inactive.
Take `CCCOc1sc(C(=O)N2CCC(c3cc(CN)ccc3F)CC2)c(C)c1Br`: the AC50 in test [1] is 11.9 µM (active); in test [2], 6.22 µM (active); in test [4], 6.68 µM (active); in [9], 8.64 µM (active); in [10], 5.25 µM (active). For the same compound, the result in [7] was inactive.
Consider `Cc1oc(-c2ccccc2)nc1CCOc1ccc(C[C@H](Nc2ccccc2C(=O)c2ccccc2)C(=O)O)cc1`, for which the half-maximal activity concentration (AC50) in [1] is 38.9 µM (active); in test [2] it was 28.9 µM (active); in test [4], 18.8 µM (active).
Regarding `CCCCOCCO`, the result in test [1], in test [2] and in test [4] was inactive.
`CC(C)(C)c1cccc(C(C)(C)C)c1O`: the result in [1], in test [2], in test [5] and in test [4] was inactive.
In the case of `C[C@@H]1C[C@H]2[C@@H]3CCC4=CC(=O)C=C[C@]4(C)[C@@]3(F)[C@@H](O)C[C@]2(C)[C@@]1(O)C(=O)COP(=O)(O)O`, the outcome in test [1], in test [2], in [5] and in test [4] was inactive.
For `Oc1cccc(O)c1`, the result in test [1], in test [2] and in test [4] was inactive.
Consider `CN1CCC[C@H]1c1cccnc1`, for which the result in test [1], in test [2], in test [5] and in [4] was inactive.
For the compound `FC(F)(I)C(F)(F)C(F)(F)C(F)(F)C(F)(F)C(F)(F)I`, the figures for the half-maximal activity concentration (AC50) in test [1] and in test [4] were 54.9 µM (active) [middle of 5 runs] and 28.1 µM (active) [middle of 5 runs], respectively.
With `C=C(C)C(=O)OCCC(F)(F)C(F)(F)C(F)(F)C(F)(F)C(F)(F)C(F)(F)F`, the outcome in test [1], in test [2], in [4] and in test [6] was inactive.
For the compound `CCCOC(=O)c1ccc(O)cc1`, the result in test [1], in [2], in test [4], in [8] and in [9] was inactive.
On to `CN1CCN(c2ccccc2/C=C2\SCCN(c3ccc(Cl)c(Cl)c3)C2=O)CC1`, for which the outcome in test [1] was inactive. Further, the AC50 in test [2] was 14.4 µM (active); in test [5] it was 6.38 µM (active); in [4], 5.22 µM (active).
With `Oc1cc2ccccc2c2ccccc12`, the half-maximal activity concentration (AC50) in test [1] was 10.8 µM (active); in test [2], 3.93 µM (active); in test [4], 9.94 µM (active); in test [7] it was 5.31 µM (active); in [9], 1.31 µM (active); in test [10], 0.0278 µM (active). Further, the call in [8] was inactive.
As for `O=C(O)Cc1cc(I)c(Oc2cc(I)c(O)c(I)c2)c(I)c1`, the AC50 in test [1] was 23.6 µM (active). The outcome in test [2] and in test [4] was inactive.
Turning to `O=[N+]([O-])c1ccc(O)cc1`, the result in test [1], in test [2], in test [4], in test [8] and in test [9] was inactive.
As to `CCOC(=O)CC(O)(CC(=O)OCC)C(=O)OCC`, the outcome in test [1], in test [2] and in test [4] was inactive.
With `c1ccc2c(c1)Cc1ccccc1-2`, the result in test [1], in test [2] and in [4] was inactive.
With `CCCCCCCCC(=O)O`, the result in [1], in [2] and in test [4] was inactive.
Turning to `CCCCCCC(=O)O`, the result in test [1], in test [2], in test [5] and in test [4] was inactive.
Turning to `CCCCCCCCCCCCCC[N+](C)(C)C`, the AC50 is 7.11 µM (active) in [1], 4.69 µM (active) in test [2], 0.539 µM (active) in test [5] and 3.15 µM (active) in test [4].
For `CCCCC(CC)COC(=O)CCCCC(=O)OCc1ccccc1` (stereo unspecified), the outcome in [1], in test [2] and in test [4] was inactive.
As for `CC(C)CCCCCCOC(=O)CCCCC(=O)OCCCCCCC(C)C`, the outcome in test [1], in test [2], in test [5] and in test [4] was inactive.
On to `CC[C@H](C)[C@@H](C(=O)O)n1sc2ccccc2c1=O`, for which the result in [1], in test [2], in test [5] and in test [4] was inactive.
